Luciferase inh – blocks purified firefly luciferase enzyme activity. AID 1347043. 76,000 tested, 2.5% active. purified P. pyralis luciferase, luminescence, biochemical. Potency, µM (series often up to 115 µM), hits mostly inhibitors; further: nearly all actives have a fitted effect of over 65% in size
Target sequence (P08659 whole entry, looked up): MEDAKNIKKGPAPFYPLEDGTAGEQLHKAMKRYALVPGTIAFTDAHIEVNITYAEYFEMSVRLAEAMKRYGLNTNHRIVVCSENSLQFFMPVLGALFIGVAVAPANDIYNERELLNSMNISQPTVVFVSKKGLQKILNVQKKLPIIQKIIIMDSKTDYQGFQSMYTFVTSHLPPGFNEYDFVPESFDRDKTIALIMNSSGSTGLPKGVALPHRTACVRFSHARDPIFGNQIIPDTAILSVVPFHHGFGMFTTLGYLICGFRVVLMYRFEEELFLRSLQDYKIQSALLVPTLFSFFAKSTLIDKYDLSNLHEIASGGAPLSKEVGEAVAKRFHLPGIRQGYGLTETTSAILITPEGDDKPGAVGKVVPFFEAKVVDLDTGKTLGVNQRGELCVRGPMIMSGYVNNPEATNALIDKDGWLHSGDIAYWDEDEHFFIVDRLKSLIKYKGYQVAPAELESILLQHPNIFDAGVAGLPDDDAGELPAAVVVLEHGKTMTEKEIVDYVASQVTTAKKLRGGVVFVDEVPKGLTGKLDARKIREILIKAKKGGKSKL
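Biochemical qHTS: compound (6-point titration) added to 10uM D-luciferin plus 10uM ATP in Tris acetate pH 7.5 buffer with Mg, Tween-20 and BSA, then purified enzyme at 10nM; light output imaged.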
NPR1 antag – blocks ANP-stimulated signaling of human Npr1 receptor; 76,000 tested, 1.6% active; HEK293 hNpr1 GloSensor cGMP, ANP-stimulated luminescence; P16066; Potency, µM (doses to about 46.3 µM), for inactives: at the top dose activity change, negative = inhibition, usual class: inhibitors; calls by dose curve; further: nearly all actives have a fitted effect of over 60% in size
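Compound pre-incubated 30 min at room temperature on GloSensor-loaded HEK293 cells stably carrying hNpr1 and the pGS-40F cGMP biosensor. Stimulation uses hNppA at 0.1 nM final; luminescence is taken at baseline and 20 min post-agonist.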
HEK cytotox – HEK 293 cell cytotoxicity; 94,000 tested, 6.6% active; AID 1345083; HEK 293 viability, ATP luminescence (CellTiter-Glo), 48-72 h; Potency, µM (series often up to 115 µM), without a hit: at the top dose activity change, negative = cytotoxicity, hits mostly inhibitors; further: nearly all actives have a fitted effect of over 60% in size
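qHTS cytotoxicity; HEK 293, 250 cells/well; compound pinned; 48 or 72 hr, 37 degree Celsius, 5% CO2, 95% humidity; CellTiter-Glo, 10 min RT; luminescence (ATP).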
SNCA viab count – reduces viability of HEK-293 SNCA reporter cells; Potency, µM (series often up to 57.1 µM), without a hit: at the top dose activity change, negative = cytotoxicity, usual class: cytotoxic; 150,000 tested, 0.12% active; HEK-293-SNCA-luc viability, GF-AFC fluorescence, 24 h;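 further: 0% = DMSO-treated cells and -100% = medium-only wells without cells; nearly all actives have a fitted effect of over 30% in size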
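Cytotoxicity counterscreen: after 24 h compound treatment of genome-edited SNCA-luciferase HEK-293 cells, live-cell protease substrate GF-AFC read by fluorescence after 30 min; activity scaled between DMSO (0%) and medium-only (-100%), curves Hill-fitted.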
3T3 cytotox – NIH 3T3 cell cytotoxicity | Potency, µM (doses to about 96.7 µM), without a hit: at the top dose activity change, negative = cytotoxicity, usual class: inhibitors | NIH 3T3 viability, CellTiter-Glo ATP luminescence, 48-72 h | 94,000 tested, 4.3% active; further: nearly all actives have a fitted effect of over 55% in size
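Cytotoxicity was measured by CellTiter-Glo ATP luminescence after 48 or 72 h compound exposure at 37 °C. Mouse NIH 3T3 fibroblasts were seeded at 400 cells/well and dosed by 23 nL pin transfer.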
SNCA expr inh – inhibitors of alpha-synuclein (SNCA) gene expression; HEK-293 SNCA-luciferase knock-in, luminescence, 24 h; Potency, µM (series often up to 57.2 µM), for inactives: at the highest dose activity change, negative = inhibition, actives largely listed as inhibitors; 140,000 tested, 0.17% active; AID 1671194;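 further: plate controls were DMSO cells for no effect and cell-free wells for full effect; nearly all actives have a fitted effect of over 45% in size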
Active calls of the source: *; i = inactive; u = inconclusive; x = not tested or not shown; ! = not active in a repeat; [ ] = remark or other dose. A selection: hits, their analogues and other compounds. The true share with any hit is near 7.2%. Unless noted, the call rests on the fitted dose curve; in most records, active means well fitted curve in the direction sought with a large enough effect; inconclusive means small, poorly fitted or top-dose-only effect, or another doubt; inactive means no such curve, though single readings can be large; an effect the other way counts as inactive or inconclusive. Unless noted, on the % scale 0 is the no-effect control and ±100 the full control effect; potency means the concentration at half of the fitted maximal effect.

SMILES	Luciferase inh	NPR1 antag	HEK cytotox	SNCA viab count	3T3 cytotox	SNCA expr inh
Cc1nc2cccnc2n1CC1CCCN(S(=O)(=O)c2cccc(Br)c2)C1 (stereo unspecified)	i	u	44.7µM*	-18.8%	u	-18.7%
CCOC(=O)c1cccc(NC(=O)c2ccc3c(c2)N(C)C2CCCCCN2C3=O)c1 (stereo unspecified)	u	-18.2%	31.6µM*	10.4%[12.5 µM]	u	u
O=C1OCCCN1CCNc1ccc(-c2nc(-c3ccccc3F)no2)cn1	35.5µM*	-25.0%	u	-2.7%	-36.8%	0.7%
O=C1NCCCc2[nH]c(-c3csc(-c4ccccc4)n3)nc21	25.1µM*	-3.6%	u	-7.5%	u	60.4%
COc1ccc(S(=O)(=O)N2C[C@@H](F)C[C@H]2C(=O)N2CCOCC2)cc1OC	i	-1.8%	8.9%	6.2%	i	-9.3%
CC(=O)Nc1ccc(CN2C(=O)OC3(CCN(Cc4ccc(C(C)C)cc4)CC3)C2(C)c2ccccc2)cc1 (stereo unspecified)	i	-2.3%	u	u	35.5µM*	u
Cc1ncc2n1C(=O)N(C1CCN(Cc3ccccc3)CC1)C2	i	7.2%[70.6 µM]	100µM*!	u	u	-7.4%[87.6 µM]
Cc1cc2c(cc1CNC1CC(C)(C)Cc3nc(C(C)(C)C)ncc31)OCO2 (stereo unspecified)	i	-1.9%	u	-10.4%	u	u
CCOc1ccc(CN2CCC(CO)(Cc3ccccc3Cl)CC2)cc1	i	2.1%	79.4µM*	2.8%	u	14.1%
COc1ccc(Cl)cc1-c1ccc2c(c1)C(=O)N1CCN(C(=O)c3ccccc3)C[C@@H]1C(=O)N2	i	1.6%	28.2µM*	-11.0%	u	u
COc1ccc(CC(=O)N2CC(N3C(=O)c4c(c(C)nn4-c4ccccc4)C3C)C2)cc1 (stereo unspecified)	x	x	39.8µM*	x	u	x
CCN1C(=O)C2CC3(CCN(Cc4cn[nH]c4-c4ccccc4)CC3)CN2C1=O (stereo unspecified)	i	3.0%	-12.2%	17.9%	-15.2%	-2.2%
CC(=O)N1CCC2(CC1)CC(N(C(=O)NC(C)C)C1CC1)CCO2 (stereo unspecified)	x	x	-4.4%	19.0%	-16.7%	-16.6%
O=C(NCCCc1ccccc1)c1n[nH]c2c1CN(C(=O)c1ccc(Cl)cc1)CC2	i	-20.3%	u	7.4%	u	-29.0%
COc1ccc(F)cc1-c1ccc(CN2CCC(NC(=O)c3cccnc3)C2)cc1 (stereo unspecified)	x	x	50.1µM*	x	u	x
CCOC(=O)C1CCN(C(=O)Cc2ccc(N(Cc3ccccc3)C(=O)c3ccco3)cc2)CC1	i	-23.0%	39.8µM*	u	u	-8.3%
CC(=O)N1CCC(C2CCN(C(=O)NCCc3ccccc3)C2)CC1 (stereo unspecified)	i	9.0%	i	-0.9%[12.5 µM]	1.1%	8.5%
COCCCNC(=O)C1(CCO)CCN(Cc2ccccc2)C1 (stereo unspecified)	i	2.8%	1.3%	-10.2%	i	-28.0%
COc1ccc(N2Cc3c(NCCc4ccc(F)cc4)ncnc3N(C)CC2=O)cc1	i	5.6%	u	-2.9%	u	-10.7%
CC(C)CNC(=O)c1cc2n(n1)CC(c1ccc3c(c1)OCO3)OC2 (stereo unspecified)	i	-3.2%	44.7µM*	1.0%	39.8µM*	5.9%
COCCN(Cc1nccs1)C(=O)c1cnc(-c2ccccn2)[nH]c1=O	i	2.8%	39.8µM*	-15.8%	u	u
O=C(c1ccc(F)cc1)N1CCc2nc(C3CC3)nc(-c3ccc(Cl)cc3)c2C1	i	7.3%	u	-8.2%	u	16.3%
COCCNc1ncc(-c2ccc(OC)cc2)c2c1OCC2	44.7µM*	5.1%[70.6 µM]	u	-11.8%[87.6 µM]	u	94.8%[87.6 µM]
Cc1cnc(CCNS(=O)(=O)c2ccc(C#N)cc2)n1C1CCC1	i	2.5%	4.7%	3.1%	-3.6%	13.4%
O=C(NCCCc1ccccc1)c1ccc2nc(-c3ccccn3)oc2c1	x	x	u	6.1%	u	9.3%
SMILES	Luciferase inh	NPR1 antag	HEK cytotox	SNCA viab count	3T3 cytotox	SNCA expr inh
N#Cc1cccc(CN2CCC3(CC2)CC(Cc2nc(C4CC4)no2)CCO3)c1 (stereo unspecified)	i	-30.4%	44.7µM*	u	u	-6.8%
CN1c2cc(C(=O)Nc3ccc(Cl)cc3)ccc2C(=O)N2CCCCC21 (stereo unspecified)	u	0.0%	u	0.5%[12.5 µM]	u	213.7%
N#Cc1cccc(NC(=O)c2cccc(CN3CCN(CCO)CC3)c2)c1	i	-17.6%	u	-1.3%	-6.6%	-1.5%
CCN1C(=O)CCN(C(=O)c2ccoc2)CC12CCOCC2	i	-2.4%	-2.5%	-31.4%	-1.9%	-38.6%
O=C(C[C@@H]1CCNC[C@@H]1Cc1cc(-c2ccc(F)cc2)on1)NCc1ccccc1	i	-1.5%[70.6 µM]	100µM*	0.5%[87.6 µM]	112µM*	-2.1%[87.6 µM]
COc1ccccc1-c1cccc(C(=O)N2CCC[C@H]2C(=O)NCc2cccnc2)c1	x	x	-2.4%	3.8%[12.5 µM]	1.1%	-10.8%
CCc1cccc(NC(=O)c2ccc3c(c2)N(CC)C2CCCCCN2C3=O)c1 (stereo unspecified)	i	1.7%	31.6µM*	-1.8%[12.5 µM]	u	-6.5%
O=[S+]1([O-])NC2(CCN(Cc3ccccc3C(F)(F)F)C2)CNc2ccccc21 (stereo unspecified)	i	-3.1%	39.8µM*	-8.2%	u	-1.3%
COc1ccc2[nH]c(C[C@@H]3C[C@@H](C(C)C)[C@H](CNCc4ccccc4O)C=C3C)nc2n1	i	u	44.7µM*	u	35.5µM*	u
COc1ccc(N2CC3CCC(C2)N3Cc2ccccc2)cc1	x	x	-22.4%	10.4%	-13.0%	-6.4%
CCC[C@@H]1CN(c2nc(C(=O)OCC)co2)C[C@H]1NS(C)(=O)=O	i	2.5%	-3.4%	0.3%	-9.1%	-3.5%
CCCc1noc(-c2cn(C3CCN(C(=O)c4ccc(OC)nc4OC)CC3)nn2)n1	i	-18.8%	u	5.0%	-23.7%	u
CC(=O)NC1(C)CCCN(Cc2cc(-c3cccc(C(F)(F)F)c3)cs2)C1 (stereo unspecified)	u	3.7%[70.6 µM]	u	3.7%[87.6 µM]	u	6.7%[87.6 µM]
CCc1nc(N2CCc3ccccc3C2)ncc1C(=O)O	22.4µM*	-22.0%	31.6µM*	6.3%	25.1µM*	-10.5%
O=C(c1nccc2ccccc12)N1CCc2c(nc(-c3ccccc3)[nH]c2=O)C1	i	-3.6%	25.1µM*	-9.3%	u	u
